The results in this text go back to PubChem BioAssay (NCATS).

Test [1] deals with Lysosomal acid glucosylceramidase (Homo sapiens) (UniProt P04062). Briefly: Glucocerebrosidase-p2 (AID 348; in the data active = potency below about 10 µM; note: potency is the fitted concentration of half-maximal effect). Conditions: purified GBA, blue fluorogenic substrate, 40 min. A digest of the protocol: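 Normal human glucocerebrosidase (0.2 nM) with blue fluorogenic substrate (80 uM final) in citrate/phosphate pH 5.9 with 10mM sodium taurocholate, 0.01% tween-20; 40 min RT, NaOH/glycine stop; fluorescence Ex 365/Em 440; AC50 from a titration from 0.6 nM upwards.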

Test [2] can be described thus: AP1 Signaling Pathway (AID 357; active = well fitted curve in either direction with a large enough effect, not every such curve was filed as active;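 note: ME-180 reporter cells stimulated with EGF at its EC50 level; % is set by controls: 0 for no effect and ±100 for the full control effect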). Particulars: ME-180 AP-1-bla reporter, EGF-induced, beta-lactamase ratio, 5 h; at 7.69 µM (top of the series) unless noted. In outline:
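AP-1-bla ME-180 cells, Opti-MEM + 0.5% dialyzed FBS, plated overnight 37 °C. Cpd titration + EC50 EGF, 5 h 37 °C. CCF4 2.5 h RT; ex 405, em 460/530 ratio → %activity, AC50.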

The target in test [3] is Cytochrome P450 1A2 (Homo sapiens) (UniProt P05177). As to the kind of experiment: p450-cyp1a2 (AID 410; calls by dose curve; note: potency is the fitted concentration of half-maximal effect). Conditions: recombinant CYP1A2, luciferin-ME demethylation, luminescence; series mostly up to 57 µM. In outline:
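20nM CYP1A2, 100uM Luciferin-ME (=Km), 100mM KPO4; cpd 10 min RT; +NADPH regen, 60 min RT; stop/detect 20 min; luminescence. Normalized to furafylline 57 uM = full inhibition.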

A short description of test [4]: NFAT Signaling Pathway (AID 444; active = well fitted curve in either direction with a large enough effect, not every such curve was filed as active;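 note: carbachol stimulus at about its EC50 of 1 µM final; % is set by controls: 0 for no effect and ±100 for the full control effect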). Conditions: Jurkat NFAT-bla M1, carbachol, beta-lactamase ratio, 5 h; at 7.69 µM (top of the series) unless noted. In outline:
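Read-out: CCF4 FRET ratio (460 nm/530 nm) after 1 h RT dye loading, used for %activity and AC50 from titration series. Cells: Jurkat NFAT-β-lactamase/M1 line, treated with compound plus 1 uM carbachol for 5 h, 37 °C.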

The nature of test [5]: Stat Signaling Pathway (AID 446; active = well fitted curve in either direction with a large enough effect, not every such curve was filed as active;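 note: ME-180 cervical cancer cells given 40 pM IL-6 alongside compound; SIE-controlled beta-lactamase reporter measured as 460/530 nm FRET emission ratio; % is set by controls: 0 for no effect and ±100 for the full control effect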). Particulars: ME-180 (cervical carcinoma) SIE beta-lactamase reporter, IL-6 stimulated, 5 h; at 7.69 µM (top of the series) unless noted. In outline:
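FRET read-out (405 nm excitation, 460/530 nm emission) of a beta-lactamase reporter under a STAT-inducible element in ME-180 cervical carcinoma cells. Cells with compound receive 40 pM IL-6 for 5 h. Values are normalised to AC90 stimulation and AC90 JAK-inhibitor controls.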

The target in test [6] is Glucocorticoid receptor (Homo sapiens) (UniProt P04150). As to the kind of experiment: GR-GFP Redistribution (AID 450;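 active = compounds whose dose series gives a full or clear partial fitted curve of increased nuclear translocation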; note: potency is the fitted concentration of half-maximal effect). Particulars: U2OS GR-GFP nuclear translocation, laser cytometry, 2 h.
The target is the same in test [7]. As to the kind of experiment: GR-EFC Redistribution (AID 451; calls by dose curve; note: potency is the fitted concentration of half-maximal effect). Conditions: CHO-K1 GR-EFC translocation, beta-gal luminescence, 2 h. A digest of the protocol: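 Translocation of GR-ED fusion to nuclear EA restores b-gal, read by luminescence after 1 h room-temperature detection. Engineered CHO-K1 biosensor cells, 1,000/well, exposed 2 h at 37 C to titrations up to 46 uM final.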

Test [8] deals with Mitogen-activated protein kinase 10 (Mus musculus) (UniProt Q61831). Briefly: JNK3 AlphaScreen Assay (AID 530; active = well fitted curve in either direction with a large enough effect, not every such curve was filed as active;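 note: kinase came from lysate of stimulated human HepG2 cells; signal reports phosphorylation of biotinylated GST-cJun 1-79 at Ser73 with 10 µM ATP; % is set by controls: 0 for no effect and ±100 for the full control effect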). Conditions: JNK3 lysate, c-Jun phosphorylation; series mostly up to 57.1 µM. A digest of the protocol: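 Kinase buffer: 20 mM Tris-HCl pH 7.6, 10 mM MgCl2, 1 mM DTT, 0.1 mM Na3VO4, 0.01% Tween-20; ATP 10 uM. Substrate biotin-GST-cJun(1-79), enzyme from activated HepG2 lysates. Detection by Ser73 phospho-antibody AlphaScreen.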

Test [9] concerns the target 3',5'-cyclic-AMP phosphodiesterase 4B (Homo sapiens) (UniProt Q07343). Briefly: qHTS Assay for Inhibitors of PDE-IV (AID 607; active = well fitted activation curve with a large enough effect in the main read-out, with a control signal flat, not every such curve was filed as active; note: % of control where 0% means no effect). Particulars: HEK293 ACTOne CNG channel cells, membrane potential fluorescence; series mostly up to 22.9 µM. In outline: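 Cell-based read-out of cAMP via a modified cyclic nucleotide-gated channel and membrane potential dye (535/590 nm) in HEK293 cells expressing PDE4 endogenously. Compounds tested up to 22.9 uM final; 100 uM RO 20-1724 reference.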

In test [10] the target is Dual specificity protein kinase CLK4 (Homo sapiens) (UniProt Q9HAZ1). Briefly: qHTS Assay for Inhibitors of CDC-like Kinase 4 (ADP-FP Assay) (AID 1795). Note: % is set by controls: 0 for no effect and ±100 for the full control effect; nearly all actives have a fitted effect of over 60% in size. Conditions: Transcreener ADP fluorescence polarization; series mostly up to 50 µM. In outline:
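Recombinant human Clk4 (6.25 nM) phosphorylated RS repeat peptide (100 uM) with 1 uM ATP in Tris pH 7.5/MgCl2/EGTA/DTT/Triton buffer for one hour. ADP was quantified by Transcreener competitive fluorescence polarization against an ADP calibration curve.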

Test [11] deals with Ubiquitin carboxyl-terminal hydrolase 1 (Homo sapiens) (UniProt O94782). Briefly: Inhibitors of USP1/UAF1: Pilot qHTS (AID 504865).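 Note: rhodamine fluorescence freed from ubiquitin-rhodamine substrate followed over time; top concentration of the series differs between compounds; % is set by controls: 0 for no effect and ±100 for the full control effect; nearly all actives have a fitted effect of over 35% in size.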 Particulars: purified USP1/UAF1, Ub-rhodamine cleavage fluorescence; series mostly up to 54.9 µM. A digest of the protocol: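 USP1/UAF1 complex (1nM) preincubated with compound 15 min at room temperature, then Ub-Rho substrate (150nM final) added. Fluorescence read kinetically at 480/540 nm, 6 reads every 60 seconds. Buffer: 50mM HEPES pH 7.8, 0.5mM EDTA, 0.1 mg/ml BSA, 1mM TCEP, 0.01% Tween-20.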

Test [12] is described as follows: Primary qHTS for small molecule stabilizers of the endoplasmic reticulum resident proteome: Secreted ER Calcium Modulated Protein (SERCaMP) assay (AID 1508630). Note: % is set by controls: 0 for no effect and ±100 for the full control effect. Conditions: SH-SY5Y GLuc-SERCaMP (Gaussia luciferase released on ER calcium loss) secretion, thapsigargin, luminescence; series mostly up to 38.4 µM. In outline: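 The SH-SY5Y reporter protocol was run at 3 concentrations up to 38.3 uM (primary) or 11 concentrations (follow-up): 16 h compound, 100 nM thapsigargin for 4 h, then extracellular luciferase luminescence.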

Test [13] addresses Cytochrome P450 3A4 (Homo sapiens) (UniProt P08684). As to the kind of experiment: qHTS Assay for Inhibitors and Substrates of Cytochrome P450 3A4 (AID 884). Note: potency is the fitted concentration of half-maximal effect; nearly all actives have a fitted effect of over 50% in size. Particulars: recombinant CYP3A4, Luciferin-PPXE luminescence; series mostly up to 57.1 µM. A digest of the protocol: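 Luminescent readout of luciferin produced by CYP3A4 (20 nM) dealkylation of Luciferin-PPXE, 25 uM (its KM). NADPH-driven reaction ran 60 min at RT after 10 min compound preincubation; data scaled to 57 uM ketoconazole as 100% inhibition.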

Test [14] has the same target. Briefly: qHTS Assay for Activators of Cytochrome P450 3A4 (AID 885). Note: nearly all actives have a fitted effect of over 65% in size. Particulars: recombinant CYP3A4, Luciferin-PPXE luminescence, 60 min; series mostly up to 57.1 µM. A digest of the protocol:
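Luminescent readout of luciferin formed from 25 uM Luciferin-PPXE (KM level) by 20 nM CYP3A4 in 200 mM KPO4, with 60 min NADPH-driven reaction at room temperature after 10 min compound exposure. Ketoconazole (57 uM) defined 100% inhibition.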

In test [15] the target is Dual specificity protein kinase CLK4 (Homo sapiens) (UniProt Q9HAZ1). As to the kind of experiment: qHTS Assay for Inhibitors of CDC-like Kinase 4 (ADP-Glo Assay) (AID 1771). Note: potency is the fitted concentration of half-maximal effect; nearly all actives have a fitted effect of over 70% in size. Particulars: recombinant CLK4, ADP-Glo luminescence; series mostly up to 80 µM. A digest of the protocol:
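25 nM Clk4, 100 uM RS peptide, 1 uM ATP (final); 2 mM MgCl2, 0.5 mM EGTA, 2.5 mM DTT, 0.01% Triton X-100; 1 hr RT. ADP-Glo readout: ATP depletion 45 min, conversion/luciferase 30 min, luminescence.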

The target of test [16] is Cytochrome P450 2C9 (Homo sapiens) (UniProt P11712). Briefly: qHTS Assay for Inhibitors and Substrates of Cytochrome P450 2C9 (AID 883). Note: % is set by controls: 0 for no effect and ±100 for the full control effect; nearly all actives have a fitted effect of over 60% in size. Conditions: recombinant CYP2C9, luciferin-H luminescence, 60 min; series mostly up to 57.1 µM. In outline: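 Inhibition of CYP2C9 is scored as loss of luminescence, with 57uM sulphaphenazole defining 100% inhibition. Substrate Luciferin-H is used at 100uM, equal to its KM; enzyme at 10nM in 25mM KPO4, 60 min at 37C with NADPH regeneration.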

In test [17] the target is Cytochrome P450 2C19 (Homo sapiens) (UniProt P33261). As to the kind of experiment: qHTS Assay for Inhibitors and Substrates of Cytochrome P450 2C19 (AID 899). Note: potency is the fitted concentration of half-maximal effect; nearly all actives have a fitted effect of over 60% in size. Conditions: recombinant CYP2C19, luciferin-H EGE luminescence; series mostly up to 57.1 µM. A digest of the protocol:
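5nM enzyme + 10uM Luciferin-H EGE (=KM), 50mM KPO4; cpd pin-transferred, 10 min 37C; NADPH regen, 60 min 37C; stopped w/ luciferin detection reagent, 20 min; luminescence. Normalized to 57uM ketoconazole (AC100).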

Values without a mark were called inactive. Records with an inconclusive call do not appear. The source made the active and inactive calls. Unless noted, calls come from the whole dose curve; as a rule, active = well fitted curve in the direction sought with a large enough effect; inconclusive = small, poorly fitted or top-dose-only effect, or another doubt; inactive = no such curve, though single readings can be large; an effect the other way counts as inactive or inconclusive.

Chain of Lysosomal acid glucosylceramidase (Homo sapiens) (P04062 whole entry, looked up): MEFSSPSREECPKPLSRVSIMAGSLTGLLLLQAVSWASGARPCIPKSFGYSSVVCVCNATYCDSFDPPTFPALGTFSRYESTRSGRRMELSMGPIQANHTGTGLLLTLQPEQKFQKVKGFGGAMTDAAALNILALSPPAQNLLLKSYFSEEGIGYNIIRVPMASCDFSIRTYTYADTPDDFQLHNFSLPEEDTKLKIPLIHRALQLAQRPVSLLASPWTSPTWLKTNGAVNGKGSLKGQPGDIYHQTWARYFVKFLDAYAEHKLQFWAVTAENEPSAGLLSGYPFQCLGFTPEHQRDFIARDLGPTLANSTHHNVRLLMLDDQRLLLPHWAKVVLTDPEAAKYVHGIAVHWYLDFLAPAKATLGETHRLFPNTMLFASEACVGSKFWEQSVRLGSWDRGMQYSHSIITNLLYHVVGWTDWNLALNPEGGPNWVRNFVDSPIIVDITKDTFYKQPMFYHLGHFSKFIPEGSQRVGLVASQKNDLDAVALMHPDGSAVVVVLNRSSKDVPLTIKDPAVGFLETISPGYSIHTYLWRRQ
Chain of Glucocorticoid receptor (Homo sapiens) (P04150 whole entry, looked up, the tested form may be a part): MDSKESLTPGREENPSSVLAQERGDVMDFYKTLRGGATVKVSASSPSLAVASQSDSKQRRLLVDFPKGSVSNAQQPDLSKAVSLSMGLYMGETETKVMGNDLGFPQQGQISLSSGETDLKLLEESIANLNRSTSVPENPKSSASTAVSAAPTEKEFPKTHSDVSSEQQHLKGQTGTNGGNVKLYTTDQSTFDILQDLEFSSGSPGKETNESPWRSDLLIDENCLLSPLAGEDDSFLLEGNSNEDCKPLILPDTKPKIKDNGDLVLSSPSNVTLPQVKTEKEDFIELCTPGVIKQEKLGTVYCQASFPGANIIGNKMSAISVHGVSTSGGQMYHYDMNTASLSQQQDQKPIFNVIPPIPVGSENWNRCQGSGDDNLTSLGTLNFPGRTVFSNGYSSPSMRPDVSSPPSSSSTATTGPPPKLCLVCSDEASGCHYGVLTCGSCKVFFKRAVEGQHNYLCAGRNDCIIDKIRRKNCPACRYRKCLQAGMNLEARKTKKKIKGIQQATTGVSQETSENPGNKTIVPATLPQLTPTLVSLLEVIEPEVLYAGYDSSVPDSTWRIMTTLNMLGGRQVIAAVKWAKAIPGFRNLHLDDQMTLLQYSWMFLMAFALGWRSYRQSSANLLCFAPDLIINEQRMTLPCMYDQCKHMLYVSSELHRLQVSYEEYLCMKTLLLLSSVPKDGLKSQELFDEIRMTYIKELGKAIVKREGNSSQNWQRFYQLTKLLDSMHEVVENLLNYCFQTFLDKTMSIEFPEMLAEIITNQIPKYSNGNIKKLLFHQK
Chain of Cytochrome P450 3A4 (Homo sapiens) (P08684 whole entry, looked up): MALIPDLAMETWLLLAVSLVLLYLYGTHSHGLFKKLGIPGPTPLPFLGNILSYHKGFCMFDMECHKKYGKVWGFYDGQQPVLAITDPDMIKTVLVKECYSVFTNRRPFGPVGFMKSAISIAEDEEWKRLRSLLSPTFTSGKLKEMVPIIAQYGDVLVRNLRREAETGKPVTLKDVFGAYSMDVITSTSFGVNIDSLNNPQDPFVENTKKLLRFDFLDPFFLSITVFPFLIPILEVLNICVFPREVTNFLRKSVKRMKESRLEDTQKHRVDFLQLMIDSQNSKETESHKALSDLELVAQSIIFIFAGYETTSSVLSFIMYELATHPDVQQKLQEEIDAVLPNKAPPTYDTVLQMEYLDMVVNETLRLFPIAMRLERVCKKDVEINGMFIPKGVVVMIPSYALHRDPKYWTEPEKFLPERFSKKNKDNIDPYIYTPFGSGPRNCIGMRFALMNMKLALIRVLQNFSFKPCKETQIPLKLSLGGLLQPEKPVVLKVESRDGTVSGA
Chain of Ubiquitin carboxyl-terminal hydrolase 1 (Homo sapiens) (O94782 whole entry, looked up): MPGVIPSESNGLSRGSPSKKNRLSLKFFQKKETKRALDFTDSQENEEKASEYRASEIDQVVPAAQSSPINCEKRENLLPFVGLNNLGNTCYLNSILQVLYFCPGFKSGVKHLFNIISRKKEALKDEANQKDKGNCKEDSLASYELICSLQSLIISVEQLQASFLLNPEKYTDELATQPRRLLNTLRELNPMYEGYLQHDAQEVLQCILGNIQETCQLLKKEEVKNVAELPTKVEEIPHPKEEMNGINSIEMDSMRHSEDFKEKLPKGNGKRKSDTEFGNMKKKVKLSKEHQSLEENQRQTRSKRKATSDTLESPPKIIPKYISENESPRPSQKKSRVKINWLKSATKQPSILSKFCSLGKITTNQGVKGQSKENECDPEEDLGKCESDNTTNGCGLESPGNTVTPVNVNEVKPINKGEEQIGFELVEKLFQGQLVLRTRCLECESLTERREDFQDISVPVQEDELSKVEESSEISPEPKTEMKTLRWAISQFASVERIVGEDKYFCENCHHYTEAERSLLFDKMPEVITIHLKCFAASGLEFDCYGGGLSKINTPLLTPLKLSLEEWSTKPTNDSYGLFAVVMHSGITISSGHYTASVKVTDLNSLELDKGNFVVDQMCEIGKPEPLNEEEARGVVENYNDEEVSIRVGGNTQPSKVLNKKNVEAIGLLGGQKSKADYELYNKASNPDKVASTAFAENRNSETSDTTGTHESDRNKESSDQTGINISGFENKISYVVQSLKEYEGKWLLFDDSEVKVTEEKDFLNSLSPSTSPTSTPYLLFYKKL
Chain of Cytochrome P450 1A2 (Homo sapiens) (P05177 whole entry, looked up): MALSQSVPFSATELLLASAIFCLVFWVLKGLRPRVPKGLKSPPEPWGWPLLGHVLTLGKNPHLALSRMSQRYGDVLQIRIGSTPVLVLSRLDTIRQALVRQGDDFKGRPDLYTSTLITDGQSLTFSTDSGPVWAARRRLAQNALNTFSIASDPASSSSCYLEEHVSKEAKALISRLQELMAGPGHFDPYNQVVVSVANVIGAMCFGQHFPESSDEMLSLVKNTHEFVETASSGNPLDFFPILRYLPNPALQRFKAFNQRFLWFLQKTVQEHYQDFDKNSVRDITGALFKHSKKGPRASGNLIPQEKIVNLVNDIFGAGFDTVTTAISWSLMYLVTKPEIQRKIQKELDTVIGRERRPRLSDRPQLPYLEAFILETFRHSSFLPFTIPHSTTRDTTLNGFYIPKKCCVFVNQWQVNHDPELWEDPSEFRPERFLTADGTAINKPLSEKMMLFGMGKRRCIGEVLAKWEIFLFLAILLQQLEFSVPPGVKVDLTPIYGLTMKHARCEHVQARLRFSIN
Chain of Dual specificity protein kinase CLK4 (Homo sapiens) (Q9HAZ1 whole entry, looked up): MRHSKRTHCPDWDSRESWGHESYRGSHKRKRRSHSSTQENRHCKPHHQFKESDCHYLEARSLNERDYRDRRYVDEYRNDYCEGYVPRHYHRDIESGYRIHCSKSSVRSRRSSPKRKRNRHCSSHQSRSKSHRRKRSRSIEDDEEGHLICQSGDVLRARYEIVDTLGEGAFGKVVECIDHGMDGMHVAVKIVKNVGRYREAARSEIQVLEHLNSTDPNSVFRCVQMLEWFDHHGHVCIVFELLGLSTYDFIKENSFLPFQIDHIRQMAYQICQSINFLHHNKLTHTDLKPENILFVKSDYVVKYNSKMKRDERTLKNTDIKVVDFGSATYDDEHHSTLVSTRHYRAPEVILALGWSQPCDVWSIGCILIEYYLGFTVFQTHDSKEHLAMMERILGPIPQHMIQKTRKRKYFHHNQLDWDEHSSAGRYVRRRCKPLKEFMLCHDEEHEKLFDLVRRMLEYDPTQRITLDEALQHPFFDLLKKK
Chain of 3',5'-cyclic-AMP phosphodiesterase 4B (Homo sapiens) (Q07343 whole entry, looked up): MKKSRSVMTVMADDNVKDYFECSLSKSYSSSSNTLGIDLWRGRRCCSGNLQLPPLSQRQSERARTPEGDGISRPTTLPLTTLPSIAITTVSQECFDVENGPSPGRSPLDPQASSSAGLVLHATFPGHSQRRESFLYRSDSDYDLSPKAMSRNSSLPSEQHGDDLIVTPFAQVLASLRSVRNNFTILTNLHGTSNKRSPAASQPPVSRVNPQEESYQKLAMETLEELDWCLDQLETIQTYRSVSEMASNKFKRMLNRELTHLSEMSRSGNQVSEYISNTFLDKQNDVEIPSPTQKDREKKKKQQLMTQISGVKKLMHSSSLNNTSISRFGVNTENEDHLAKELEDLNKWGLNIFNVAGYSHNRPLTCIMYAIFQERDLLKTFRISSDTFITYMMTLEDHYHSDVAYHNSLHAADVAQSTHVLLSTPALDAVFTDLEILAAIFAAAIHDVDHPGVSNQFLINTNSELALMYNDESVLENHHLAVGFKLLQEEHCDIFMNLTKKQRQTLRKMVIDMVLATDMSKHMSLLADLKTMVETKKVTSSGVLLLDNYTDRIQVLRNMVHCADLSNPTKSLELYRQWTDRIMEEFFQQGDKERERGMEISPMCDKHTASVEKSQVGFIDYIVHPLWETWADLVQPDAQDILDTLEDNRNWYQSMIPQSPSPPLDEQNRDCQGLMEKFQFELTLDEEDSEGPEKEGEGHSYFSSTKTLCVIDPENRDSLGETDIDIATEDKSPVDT
Chain of Cytochrome P450 2C9 (Homo sapiens) (P11712 whole entry, looked up): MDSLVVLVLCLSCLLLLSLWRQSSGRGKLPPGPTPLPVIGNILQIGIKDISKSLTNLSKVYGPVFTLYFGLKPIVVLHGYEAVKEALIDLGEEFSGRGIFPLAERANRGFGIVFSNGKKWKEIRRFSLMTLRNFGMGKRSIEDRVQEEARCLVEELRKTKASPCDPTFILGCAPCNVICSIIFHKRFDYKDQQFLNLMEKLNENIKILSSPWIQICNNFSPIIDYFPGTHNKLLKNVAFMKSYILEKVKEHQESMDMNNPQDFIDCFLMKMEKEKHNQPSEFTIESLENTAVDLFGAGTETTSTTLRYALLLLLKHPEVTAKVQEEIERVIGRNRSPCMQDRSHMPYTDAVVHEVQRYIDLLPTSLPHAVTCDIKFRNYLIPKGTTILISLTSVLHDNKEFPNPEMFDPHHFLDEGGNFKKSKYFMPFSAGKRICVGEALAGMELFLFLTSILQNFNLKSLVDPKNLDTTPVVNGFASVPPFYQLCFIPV

As to `Cc1cnc(CNc2ncnc3ccc(-c4ccc(C(=O)N(C)C)cc4)cc23)cn1`, the Potency in [1] is greater than 11.4 µM; in test [3], 15.8 µM (active); in test [6] it was greater than 46 µM; in [7], greater than 46 µM. The activity change, negative = inhibition in test [2] is -13.6%; in [4] it was 9.3%. For the same compound, in [5], the activity, negative = inhibition is -5.52%. Further, the Potency result in [8], in test [9], in test [10] and in test [11] was “inactive” in each case. Moreover, the result in test [12] was inactive.
`COc1ccccc1-c1cncnc1NCc1ccccc1`: the Potency in test [1] was greater than 11.4 µM; in test [3] it was 12.6 µM (active); in test [6], greater than 46 µM; in test [7] it was greater than 46 µM; in test [13], 0.251 µM (active). The activity change, negative = inhibition in [2] was 4.35%; in test [4], -17.9%. The activity, negative = inhibition in [5] was -7.05%. The Potency entry in [8], in test [9], in [14], in test [10] and in [11] was “inactive” throughout. Moreover, in [12], the outcome was inactive.
As for `Cc1noc(C)c1-c1nc(NC2CC2)c2ccccc2n1`, the Potency was greater than 11.4 µM in test [1], greater than 46 µM in test [6], greater than 46 µM in [7] and 14.1 µM (active) in test [15]. The values for the activity change, negative = inhibition in test [2] and in [4] were 13.4% and -6.72%, respectively. Further, the activity, negative = inhibition in test [5] is 7.05%. In addition, the Potency result in test [8], in [9] and in [11] was “inactive” each time. The outcome in test [12] was inactive.
Regarding `COc1ccc2[nH]cc(CCNc3ccnc(-c4ccccc4Cl)n3)c2c1`, the activity change, negative = inhibition was -9.46% in [2] and 5.21% in [4]. In addition, the Potency in [3] was 0.398 µM (active); in test [6] it was greater than 46 µM; in test [7] it was greater than 46 µM; in test [13], 2 µM (active); in test [15] it was 22.4 µM (active). Further, the activity, negative = inhibition in [5] was -20.6%. In addition, the Potency result in test [9], in [14] and in test [11] was “inactive” throughout. Moreover, the outcome in [12] was inactive.
Turning to `CN(C)C(=O)c1ccc(-c2nccc(-n3ccnc3)n2)cc1`, the Potency in test [1] is greater than 11.4 µM; in [3], 15.8 µM (active); in test [6], greater than 46 µM; in test [7], greater than 46 µM. Also, the activity change, negative = inhibition was 4.46% in [2] and 5.95% in test [4]. In addition, in test [5], the activity, negative = inhibition is 8.25%. Moreover, the Potency result in test [8], in test [9], in [14], in test [10] and in test [11] was “inactive” throughout. Further, in test [12], the result was inactive.
With `Cc1noc(C)c1-c1nccc(NCCN2CCOCC2)n1`, the Potency in [1] was greater than 11.4 µM; in test [3], 7.94 µM (active); in [6], greater than 46 µM; in test [7], greater than 46 µM. The figures for the activity change, negative = inhibition in test [2] and in [4] were -1.23% and -8.35%, respectively. Besides, the activity, negative = inhibition in test [5] was 2.66%. Moreover, the Potency entry in [8], in [9], in test [14], in test [10] and in [11] was “inactive” each time. The outcome in [12] was inactive.
`COc1ccccc1CNc1cc(-c2ccccc2OC)ncn1`: the Potency in test [1] was greater than 11.4 µM; in [3], 2.51 µM (active); in [6], greater than 46 µM; in test [7], greater than 46 µM; in test [17], 1.58 µM (active). In addition, the results for the activity change, negative = inhibition in [2], in test [4] and in [16] were -14.2%, -2.18% and 31.3% [at 2.29 µM], respectively. Further, in test [5], the activity, negative = inhibition is -12.6%. Also, the Potency result in [8], in [9], in test [14], in test [10] and in [11] was “inactive” in each case. Moreover, the outcome in test [12] was inactive.
